Counter-ions that a name gives are not always drawn. Whole data set: some 2,000 compounds, median “fractional viability relative to vehicle” near 0.91, cut for the lowest 2% near 0.045. This is one part of a sample in which the lowest values are shown more often than they occur.
Test system: TYKNU
Assay: fractional viability relative to vehicle; TYKNU is a high-grade serous ovarian cancer line; higher = less growth inhibition
Settings: 72 h
How it was run: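 TYKNU control cells or lentiCRISPRv2 knockout derivatives were seeded at 500 cells per well into drug-stamped 384-well plates holding a ~2100-compound library at 2 or 10 μM, in duplicate. Cells were grown at 37 °C in 5% CO2 in RPMI 1640 with 10% FBS, and drug treatment lasted 72 h. Viability was read by Cell Titer Glo luminescence. Duplicate treatment wells were averaged and normalised to duplicate control wells from the same plate position.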

[1] = 2uM, genotype: DNM1L knockout (sgDNM1L #1)
[2] = 2uM, genotype: sgCTRLA1 (non-targeting control)
[3] = 10uM, genotype: DNM1L knockout (sgDNM1L #1)
[4] = 10uM, genotype: sgCTRLA1 (non-targeting control)

SMILES	fractional viability [1]	fractional viability [2]	fractional viability [3]	fractional viability [4]
O=C(NC[C@H](O)CO)c1ccncc1Nc1ccc(I)cc1F	0.333	0.318	0.212	0.205
CCCSc1nc(N[C@@H]2C[C@H]2c2ccc(F)c(F)c2)c2nnn([C@@H]3C[C@H](OCCO)[C@@H](O)[C@H]3O)c2n1 [Ticagrelor]	0.944	1.12	0.492	0.903
CCN(CC)C(=S)SSC(=S)N(CC)CC [Disulfiram]	0.456	0.291	0.0708	0.0241
CC(=O)N1c2ccc(-c3ccc(C(=O)O)cc3)cc2[C@H](Nc2ccc(Cl)cc2)C[C@@H]1C	0.281	0.395	0.237	0.208
Cc1cc(Nc2ccc(NC(=O)c3ccc(Nc4ccnc5ccccc45)cc3)cc2)nc(N)n1	0.0197	0.0121	0.0121	0.00969
CC(=O)Nc1ccc(C(=O)Nc2ccccc2N)cc1 [CI994 (Tacedinaline)]	0.966	0.965	0.456	0.675
CNCc1ccc(C)c(NC(=O)c2ccc(Nc3nc(-c4ccccc4)c4ccccc4n3)cc2)c1	0.752	1.03	0.0487	0.0706
COc1cc(OC)c2c(=O)[nH]c(-c3cc(C)c(OCCO)c(C)c3)nc2c1	1.15	1.12	0.973	1.03
CN(C)CCNC(=O)c1cccn2c(=O)c3cc4ccccc4cc3nc12	0.389	0.417	0.107	0.0609
Cc1cnc(Nc2ccc(OCCN3CCCC3)cc2)nc1Nc1cccc(S(=O)(=O)NC(C)(C)C)c1	0.352	0.378	0.0362	0.0573
C=CC(=O)Nc1cccc(Nc2nc(Nc3ccc(OCCOC)cc3)ncc2F)c1	0.626	0.721	0.273	0.297
Cc1cnc(Nc2ccc(N3CCN(C)CC3)cc2)nc1Nc1cccc(S(=O)(=O)NC(C)(C)C)c1	0.363	0.472	0.0682	0.0804
Cc1nc(Nc2cnn(C3CCNCC3)c2)nc2c1N(C)C(=O)c1cc3ccccc3cc1N2C	0.723	0.802	0.376	0.51
CCN(CC)CCOc1ccc(C(=C(Cl)c2ccccc2)c2ccccc2)cc1 [Clomifene citrate]	0.751	1.08	0.178	0.479
O=S(=O)(NCCSSCCNS(=O)(=O)c1cc(Cl)ccc1Cl)c1cc(Cl)ccc1Cl	0.891	0.899	0.197	0.43
Cc1cc(Nc2ncc(Cl)c(Nc3ccccc3S(=O)(=O)C(C)C)n2)c(OC(C)C)cc1C1CCNCC1	0.612	0.403	0.026	0.0128
CN1CCN(Cc2ccc(Nc3ncc(Cl)c(Nc4ccccc4S(=O)(=O)N(C)C)n3)cc2)CC1	0.22	0.229	0.234	0.18
O=C(O)c1cc2cccc([N+](=O)[O-])c2[nH]1	0.859	1.09	0.957	0.802
CCCCNc1ncc2c(-c3ccc(CN4CCN(C)CC4)cc3)cn([C@H]3CC[C@H](O)CC3)c2n1	0.322	0.41	0.0773	0.0599
C=CCc1cccc(/C=N/NC(=O)CN2CCN(Cc3ccccc3)CC2)c1O	0.604	0.671	0.277	0.27

SMILES	fractional viability [1]	fractional viability [2]	fractional viability [3]	fractional viability [4]
Cc1[nH]nc2ccc(-c3cncc(OC[C@@H](N)Cc4ccccc4)c3)cc12	0.23	0.212	0.137	0.0399
CC[C@H]1OC(=O)C[C@@H](O)[C@H](C)[C@@H](O[C@@H]2O[C@H](C)[C@@H](O)[C@H](N(C)C)[C@H]2O)[C@@H](CCN2C[C@H](C)C[C@H](C)C2)C[C@@H](C)C(=O)/C=C/C(C)=C/[C@@H]1CO[C@@H]1O[C@H](C)[C@@H](O)[C@@H](OC)[C@H]1OC [Tilmicosin]	2.22	1.13	1.49	1.11
CC(/C=C1\SC(=S)N(CC(=O)O)C1=O)=C\c1ccccc1 [Epalrestat]	0.92	1.11	0.89	1.03
CCOC(=O)[C@H]1O[C@@H]1C(=O)N[C@@H](CC(C)C)C(=O)NCCC(C)C [Aloxistatin]	0.853	0.91	0.817	0.78
Cc1c[nH]c(/C=C2\C(=O)Nc3ccccc32)c1CCC(=O)O	0.91	0.936	0.874	0.784
CC(C)(C)NCC(O)COc1cccc2c1CCC(=O)N2 (stereo unspecified) [Carteolol HCl]	0.876	1.16	0.838	1.14
CC(C)NCC(O)COc1cccc2ccccc12 (stereo unspecified) [Propranolol HCl]	0.866	1.12	0.82	1.1
CC(C)(Cc1ccc2ccccc2c1)NC[C@@H](O)COc1cccc(Cl)c1C#N	0.854	1.1	0.585	0.0354
NCc1c[nH]c(=S)n1[C@H]1CCc2c(F)cc(F)cc2C1 [Nepicastat (SYN-117) HCl]	0.973	1.11	0.953	0.993
NC1=N[C@@](c2cccc(-c3cncnc3)c2)(c2ccnc(C(F)F)c2)c2cccc(F)c21	0.851	1.01	0.765	0.736
CCCc1cc2c(N3CCN(C4=NCC(C)(C)S4)CC3)ncnc2s1 [MI-2 (Menin-MLL Inhibitor)]	0.919	0.869	0.747	0.665
CCOC(=O)c1cnc2ccc(-c3cncc(NS(=O)(=O)c4ccccc4)c3)cn12	0.176	0.171	0.183	0.108
O=C(c1ccccc1)c1ccc2nc(NC(=O)c3csc(C4CCN(c5ncnc6ccsc56)CC4)n3)[nH]c2c1	0.749	1.15	0.481	0.328
CC(C)OC(=O)C1=CN(C(=O)c2ccc(F)c(F)c2)CC(C)(C)c2c1[nH]c1ccccc21	0.991	1.05	0.865	0.965
CCc1cccc(CC)c1NC(=O)N1Cc2[nH]nc(NC(=O)c3ccc(N4CCN(C)CC4)cc3)c2C1	0.538	0.711	0.359	0.462
CO[C@@H](C(=O)N1Cc2[nH]nc(NC(=O)c3ccc(N4CCN(C)CC4)cc3)c2C1)c1ccccc1	0.503	0.521	0.486	0.427
CN1CCN(c2ccc(C(=O)Nc3n[nH]c4ccc(Cc5cc(F)cc(F)c5)cc34)c(NC3CCOCC3)c2)CC1 [Entrectinib (RXDX-101)]	0.597	0.771	0.0511	0.0303
OCc1ccc(O[C@@H]2O[C@H](CO)[C@@H](O)[C@H](O)[C@H]2O)cc1 [Gastrodin]	0.926	1.16	0.853	1.06
COc1ccc(-c2nc3cc(C4=NNC(=O)CC4C)ccc3[nH]2)cc1 (stereo unspecified) [Pimobendan]	1.1	1.05	0.55	0.472
CN1C(C(=O)Nc2ccccn2)=C(O)c2sc(Cl)cc2S1(=O)=O [Lornoxicam]	1.04	1.22	0.894	0.996

SMILES	fractional viability [1]	fractional viability [2]	fractional viability [3]	fractional viability [4]
Cc1cc(N2CCOCC2)cc2[nH]c(-c3c(NC[C@@H](O)c4cccc(Cl)c4)cc[nH]c3=O)nc12	0.488	0.845	0.35	0.472
C=C1C(=O)O[C@H]2[C@H]1CC/C(C)=C/CC[C@@]1(C)O[C@@H]21 [(-)-Parthenolide]	0.336	0.595	0.0299	0.0264
C=C1C(=O)O[C@@H]2/C=C(\C)CC/C=C(\C)CC[C@@H]12 [Costunolide]	0.946	1.05	0.226	0.249
CN(C)CCc1c[nH]c2ccc(CS(=O)(=O)N3CCCC3)cc12 [Almotriptan Malate]	1.02	1.18	0.947	1.02
CC(C)(O)CC[C@@H](O)[C@](C)(O)[C@H]1CC[C@@]2(O)C3=CC(=O)[C@@H]4C[C@@H](O)[C@@H](O)C[C@]4(C)[C@H]3CC[C@]12C [20-Hydroxyecdysone]	1.04	1.1	0.84	1.02
COc1cc(Nc2c(C#N)cnc3cc(OCCCN4CCN(C)CC4)c(OC)cc23)c(Cl)cc1Cl [Bosutinib (SKI-606)]	0.41	0.574	0.138	0.111
COc1cc(OC)c(C(=O)CCCN2CCCC2)c(OC)c1 [Buflomedil HCl]	0.912	1.1	0.825	1.03
COc1cc2nc(N3CCCC3)nc(NCCCCCN3CCCC3)c2cc1OC	0.426	0.543	0.0312	0.0156
COC(=O)c1ccc2c(c1)[nH]c1ncnc(NCCCN3CCCCC3)c12	0.884	1.05	0.929	0.811
COc1cc2nc(N3CCN(C(=O)C4COc5ccccc5O4)CC3)nc(N)c2cc1OC (stereo unspecified) [Doxazosin Mesylate]	1.18	1.11	1.07	0.931
COc1cc2nc(N3CCCN(C)CC3)nc(NC3CCN(Cc4ccccc4)CC3)c2cc1OC	0.474	0.548	0.0331	0.0181
COc1cc2c(NC3CCN(CC4CCCCC4)CC3)nc(N3CCCN(C(C)C)CC3)nc2cc1OCCCN1CCCCC1	0.657	0.723	0.0227	0.00884
COc1cc2nc(N3CCN(C(=O)C4CCCO4)CC3)nc(N)c2cc1OC (stereo unspecified) [Terazosin HCl]	1.17	1.16	1.07	0.97
c1coc(CNc2ncnc3[nH]cnc23)c1 [Kinetin]	1.01	1.01	0.361	0.431
Cc1nn(C)c2c1C(c1ccc(C(F)(F)F)cc1)C(C#N)=C(N)O2 (stereo unspecified)	0.924	1.08	0.886	0.86
OC(CN1CCN(c2cccc(Cl)c2)CC1)C(c1ccccc1)c1ccccc1 (stereo unspecified)	0.96	1.02	0.831	1.05
Cc1cc(C(O)=C2C(=O)C(=O)N(CCCN3CCOCC3)C2c2ccncc2)ccc1OCc1ccccc1 (stereo unspecified)	0.77	0.984	0.802	0.726
NC(=O)C(c1ccccc1)(c1ccccc1)[C@@H]1CCN(CCc2ccc3c(c2)CCO3)C1 [Darifenacin HBr]	0.951	1.21	0.794	0.953
C=C[C@]1(C)C[C@@H](OC(=O)CSC(C)(C)CNC(=O)[C@H](N)C(C)C)[C@]2(C)[C@H](C)CC[C@]3(CCC(=O)[C@H]32)[C@@H](C)[C@@H]1O [Valnemulin HCl]	0.403	0.236	0.385	0.238

Source: the supplement of paper PMC5919970
